Measurements published in PubChem BioAssay (Tox21).
Results filed as inconclusive are left out. The source made the active and inactive calls. Calls follow the shape of the full dose curve.

Assays:
[1] = target: Acetylcholinesterase (Homo sapiens) (UniProt P22303); assay: Acetylcholinesterase (AChE) small molecule antagonists: colormetric cell-based qHTS assay (AID 1347395); also: nearly all actives have a fitted effect of over 30% in size
Outline: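 Quantitative HTS in attached SH-SY5Y cells: 30 min compound exposure, then 90 min with acetylthiocholine and DTNB at 37 C; colour from thiocholine reports AChE activity.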

[2] = target: Acetylcholinesterase (Homo sapiens) (UniProt P22303); assay: Acetylcholinesterase (AChE) small molecule antagonists: enzyme-based qHTS assay (AID 1347397); conditions: Potency: AChE enzyme activity inhibition; outcome: AChE enzyme activity inhibition; also: nearly all actives have a fitted effect of over 55% in size
Outline: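 In this quantitative HTS, compounds from the Tox21 10K collection were preincubated 30 min at ambient temperature with recombinant human AChE dispensed at 50 mU/mL. Hydrolysis of acetylthiocholine was then followed for 10 min by DTNB colour development.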

[3] = target: Acetylcholinesterase (Homo sapiens) (UniProt P22303); assay: Acetylcholinesterase (AChE) small molecule antagonists: fluorescence cell-based qHTS assay (AID 1347398); conditions: Potency: AChE activity; outcome: AChE activity; also: nearly all actives have a fitted effect of over 50% in size
Outline: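 Cells (SH-SY5Y) attached overnight, were dosed with compound or DMSO vehicle for 30 min at 37 C, and then incubated 40 min at room temperature with acetylthiocholine and Thiolite Green; green fluorescence indexed AChE activity.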

[4] = target: Acetylcholinesterase (Homo sapiens) (UniProt P22303); assay: Acetylcholinesterase (AChE) small molecule antagonists: enzyme-based qHTS assay with human liver microsomes (AID 1347399); conditions: Potency: qHTS inhibition; outcome: qHTS inhibition; also: nearly all actives have a fitted effect of over 60% in size
Outline: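 Recombinant human AChE (50 mU/mL in the enzyme mix) and human liver microsomes (0.25 mg/mL final) were preincubated with compound and NADPH (0.25 mg/mL final) for 30 min at 37 C. Acetylthiocholine/DTNB was then added; thiocholine was read colorimetrically after 10 min at room temperature.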
% is scaled to controls: 0 for no effect and ±100 for the full control effect.

Acetylcholinesterase (Homo sapiens), sequence (P22303 whole entry, looked up): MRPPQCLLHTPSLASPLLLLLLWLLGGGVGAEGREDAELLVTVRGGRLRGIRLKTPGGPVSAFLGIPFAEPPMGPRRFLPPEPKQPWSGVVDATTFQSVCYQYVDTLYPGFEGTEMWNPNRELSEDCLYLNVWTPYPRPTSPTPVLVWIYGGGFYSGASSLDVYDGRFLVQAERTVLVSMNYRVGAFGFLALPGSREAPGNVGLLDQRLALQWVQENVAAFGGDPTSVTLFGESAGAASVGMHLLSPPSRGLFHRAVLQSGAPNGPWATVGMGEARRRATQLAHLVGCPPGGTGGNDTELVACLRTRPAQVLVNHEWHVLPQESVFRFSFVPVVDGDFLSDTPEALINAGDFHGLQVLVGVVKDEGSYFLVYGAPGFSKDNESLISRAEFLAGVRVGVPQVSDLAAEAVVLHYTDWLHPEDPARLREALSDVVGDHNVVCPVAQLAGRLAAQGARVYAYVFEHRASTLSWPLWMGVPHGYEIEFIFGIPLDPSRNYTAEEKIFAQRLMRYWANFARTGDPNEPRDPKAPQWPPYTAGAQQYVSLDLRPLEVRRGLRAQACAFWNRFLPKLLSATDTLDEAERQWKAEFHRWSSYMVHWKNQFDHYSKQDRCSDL

CC(C)COC(=O)C(C)C
inactive: Potency [1] | Potency [2] | Potency [3] | Potency [4]

CC(=O)Nc1ccc(S(=O)(=O)Nc2cc(C)on2)cc1
inactive: Potency [1] | Potency [2] | Potency [3] | Potency [4]

CCOC(=O)C(C)O (stereo not given)
inactive: Potency [1] | Potency [2] | Potency [3] | Potency [4]

S=C(SSSSSSC(=S)N1CCCCC1)N1CCCCC1
inactive: activity, negative = inhibition [1] -0.568% [at 23.6 µM] | activity change, negative = inhibition [2] 0.13% [at 23.6 µM] | activity change, negative = inhibition [3] -3% [at 23.8 µM] | activity change, negative = inhibition [4] -2.6% [at 23.6 µM]

N[C@@H](CSCCCO)C(=O)O
inactive: activity, negative = inhibition [1] -1.97% [at 23.6 µM] | activity change, negative = inhibition [2] 1.52% [at 23.6 µM] | activity change, negative = inhibition [3] 1.96% [at 23.8 µM] | activity change, negative = inhibition [4] -0.67% [at 23.6 µM]

O=C(O)CNC(=O)c1ccccc1I
inactive: Potency [1] | Potency [2] | Potency [3] | Potency [4]

C=CC(=O)OCCOCC(CC)(COCCOC(=O)C=C)COCCOC(=O)C=C
inactive: Potency [1] | Potency [2] | Potency [3] | Potency [4]

CC1CCc2c(N3CCC(O)CC3)c(F)cc3c(=O)c(C(=O)O)cn1c23 (stereo not given)
inactive: Potency [1] | Potency [2] | Potency [3] | Potency [4]

CCCCCCCCCCCCS(=O)(=O)Cl
inactive: activity, negative = inhibition [1] -0.822% [at 23.6 µM] | activity change, negative = inhibition [2] 0.136% [at 23.6 µM] | activity change, negative = inhibition [3] 0.319% [at 23.8 µM] | activity change, negative = inhibition [4] 0.324% [at 23.6 µM]

CC(C)(C)c1nnc(NS(=O)(=O)c2ccc(N)cc2)s1
inactive: Potency [1] | Potency [2] | Potency [3] | Potency [4]

COc1cc2c(cc1OC)C(=O)CC2
inactive: Potency [1] | Potency [2] | Potency [3] | Potency [4]

CC(=O)c1ccc[nH]1
inactive: Potency [1] | Potency [2] | Potency [3] | Potency [4]

Nc1nc(-c2ccccc2)c(Br)c(=O)[nH]1
inactive: Potency [1] | Potency [2] | Potency [3] | Potency [4]

Cc1c(C(=O)NCCO)[n+](=O)c2ccccc2n1[O-]
inactive: Potency [1] | Potency [2] | Potency [3] | Potency [4]

O=S(=O)(O)CCN1CCN(CCO)CC1
inactive: Potency [1] | Potency [2] | Potency [3] | Potency [4]

C1=CCC(c2ccccc2)CC1 (stereo not given)
inactive: Potency [1] | Potency [2] | Potency [3] | Potency [4]

CC(=O)N[C@@H](CC(C)C)C(=O)O
inactive: Potency [1] | Potency [2] | Potency [3] | Potency [4]

C=C1C[C@@]23CC[C@H]4[C@@](C)(CCC[C@@]4(C)C(=O)O[C@@H]4O[C@H](CO)[C@@H](O)[C@H](O)[C@H]4O)[C@@H]2CC[C@]1(O[C@@H]1O[C@H](CO)[C@@H](O)[C@H](O[C@@H]2O[C@H](CO)[C@@H](O)[C@H](O)[C@H]2O)[C@H]1O[C@@H]1O[C@H](CO)[C@@H](O)[C@H](O)[C@H]1O)C3
inactive: Potency [1] | Potency [2] | Potency [3] | Potency [4]

C[C@@H]1CC[C@H]2C(C)(C)[C@H]3C[C@@]12CC[C@@]3(C)O
inactive: Potency [1] | Potency [2] | Potency [3] | Potency [4]

CCCCOC(=O)/C=C\C(=O)OCCCC
inactive: Potency [1] | Potency [2] | Potency [3] | Potency [4]

COC(=O)c1cc(C(=O)OC)cc(S(=O)(=O)O)c1
inactive: Potency [1] | Potency [2] | Potency [3] | Potency [4]

OCCc1ccncc1
inactive: Potency [1] | Potency [2] | Potency [3] | Potency [4]

CCCCCCC(O)CO (stereo not given)
inactive: Potency [1] | Potency [2] | Potency [3] | Potency [4]

CN(C)CCCO[C@@H]1[C@H]2OC(C)(C)O[C@H]2O[C@@H]1C(O)CO (stereo not given in full)
inactive: Potency [1] | Potency [2] | Potency [3] | Potency [4]

c1csc(SSc2cccs2)c1
inactive: Potency [1] | Potency [2] | Potency [3] | Potency [4]

CC1(C)CC(O)CC(C)(C)N1[O]
inactive: Potency [1] | Potency [2] | Potency [3] | Potency [4]

CC(C)CCOC(=O)c1ccc(N(C)C)cc1
inactive: Potency [1] | Potency [2] | Potency [3] | Potency [4]

CCCOC(=O)c1ccc(N)cc1
inactive: Potency [1] | Potency [2] | Potency [3] | Potency [4]

CCCCC
inactive: Potency [1] | Potency [2] | Potency [3] | Potency [4]

CCCCCCCCC(=O)OCC(C)OC(=O)CCCCCCCC (stereo not given)
inactive: Potency [1] | Potency [2] | Potency [3] | Potency [4]

C[N+]1([O-])CCOCC1
inactive: Potency [1] | Potency [2] | Potency [3] | Potency [4]

O=C(/C=C/c1ccc(O)c(O)c1)O[C@@H]1C[C@](O)(C(=O)O)C[C@@H](O)[C@H]1O
inactive: Potency [1] | Potency [2] | Potency [3] | Potency [4]

O=C1CC[C@@H](C(=O)O)N1
inactive: Potency [1] | Potency [2] | Potency [3] | Potency [4]

[Ca+2]
inactive: Potency [1] | Potency [2] | Potency [3] | Potency [4]

Cc1ccc(N(CCO)CCO)cc1
inactive: Potency [1] | Potency [2] | Potency [3] | Potency [4]
